Among the test systems are NCI-H23 lung; NCI-H226 lung; NCI-H322M lung; HOP-62 NSCLC; NCI-H460 lung; HOP-92 NSCLC; NCI-H522 lung; A549/ATCC NSCLC; 786-0 renal; COLO 205 colon.
Experiment in all cases: NCI-60 one-dose screen, 48 h (100 = growth as untreated, 0 = no growth, -100 = all killed)
Common to all, as to conditions: 10 µM unless noted

Compounds without any hit were thinned out: in the full panel of roughly 83,000, 20% have a hit.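 Growth was measured after 48 h exposure to one concentration of compound in 96-well plates. Values under 10 count as active.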 Values without a mark were called inactive. Activity calls are given as the source filed them.

Take `COc1ccc(C(=O)Nc2cccc(C3CC(=O)c4c(cc(OC)c(OC)c4OC)O3)c2)cc1` (stereo not given): the growth in the assay with NCI-H23 lung is 35.2%; in the assay with NCI-H226 lung, 25%; with NCI-H322M lung, 37.8%; with HOP-62 NSCLC, 14.1%; with NCI-H460 lung, 4.37% (active); in the assay with HOP-92 NSCLC, 34.3%. Further, the growth in the assay on NCI-H522 lung was -37.1% (active); in the assay on A549/ATCC NSCLC it was 28.5%; in the assay on 786-0 renal it was 13.8%; with COLO 205 colon it was -5% (active).

`CS(=O)(=O)Nc1cc(-c2ccc3ncnc(Nc4c(Cl)ccc5c4OCO5)c3c2)cnc1Cl`: the growth with NCI-H23 lung was 0.217% (active); with NCI-H226 lung, 12.7%; in the assay with NCI-H322M lung, -39% (active); in the assay with HOP-62 NSCLC, 9.21% (active); in the assay on NCI-H460 lung, 7.13% (active); in the assay with HOP-92 NSCLC, -10.5% (active). Further, the growth was -13.8% (active) with NCI-H522 lung, -13.7% (active) with A549/ATCC NSCLC, 0.785% (active) in the assay on 786-0 renal and -45% (active) in the assay on COLO 205 colon.

`C[C@H](NC(=O)[C@@H](C)N)[C@H](Oc1ccc2c(cnn2-c2ccc(F)cc2)c1)c1ccc2c(c1)OCCO2`: the growth in the assay on NCI-H23 lung was 83.7%; in the assay on NCI-H226 lung it was 83.9%; in the assay with NCI-H322M lung, 75.5%; in the assay on HOP-62 NSCLC, 50.6%; in the assay on NCI-H460 lung, 0.905% (active); in the assay with HOP-92 NSCLC it was -4.6% (active). Moreover, the growth in the assay on NCI-H522 lung is 24.8%; in the assay with A549/ATCC NSCLC, 39.3%; in the assay on 786-0 renal, 56.7%; with COLO 205 colon it was -3.17% (active).

With `CC(C)n1cnc2c(=S)nc[nH]c21`, the growth is 114% in the assay with NCI-H23 lung; 107% in the assay on NCI-H226 lung; 112% with NCI-H322M lung; 108% in the assay on HOP-62 NSCLC; 111% with NCI-H460 lung; 103% in the assay with HOP-92 NSCLC. Moreover, the growth is 105% in the assay on NCI-H522 lung, 126% in the assay on A549/ATCC NSCLC, 113% in the assay on 786-0 renal and 114% in the assay with COLO 205 colon.

In the case of `Cc1nnc(NC(=O)c2nc(S(=O)(=O)Cc3ccc(F)cc3)ncc2Cl)s1`, the growth was 90.5% with NCI-H23 lung; 98.7% with NCI-H226 lung; 93.8% in the assay with NCI-H322M lung; 86.1% in the assay with HOP-62 NSCLC; 105% in the assay with NCI-H460 lung; -85.7% (active) in the assay with HOP-92 NSCLC. In addition, the growth in the assay on NCI-H522 lung is -67.3% (active); in the assay with A549/ATCC NSCLC, 79.3%; in the assay with 786-0 renal it was 48.3%; with COLO 205 colon, -18.8% (active).

`COc1ccc(C(c2cc(OC)c(OC)c(OC)c2)N2CCN(c3ccccc3)CC2)cc1` (stereo not given): the growth was 84.4% in the assay with NCI-H23 lung; 101% in the assay on NCI-H226 lung; 83.7% in the assay on NCI-H322M lung; 88.9% with HOP-62 NSCLC; 96.9% with NCI-H460 lung; 86.7% in the assay on HOP-92 NSCLC. In addition, the growth in the assay with NCI-H522 lung was 56.5%; in the assay on A549/ATCC NSCLC, 85.7%; in the assay on 786-0 renal, 101%; in the assay on COLO 205 colon it was 92.7%.

As to `COC(=O)c1c2c(c(C)[n+]([O-])c1C)C(=O)C=C(NCc1ccc(OC)cc1)C2=O`, the growth was -38.8% (active) in the assay on NCI-H23 lung; -8.68% (active) in the assay on NCI-H226 lung; -6.26% (active) in the assay on NCI-H322M lung; 3.79% (active) in the assay on HOP-62 NSCLC; -3.91% (active) in the assay with NCI-H460 lung; -35.3% (active) in the assay on HOP-92 NSCLC. Also, the growth in the assay on NCI-H522 lung is -19.5% (active); with A549/ATCC NSCLC, -18.4% (active); in the assay with 786-0 renal it was 3.11% (active); in the assay with COLO 205 colon it was -54% (active).

Regarding `Cc1nc(N2CCOCC2)sc1S(N)(=O)=O`, the growth in the assay with NCI-H23 lung is 102%; in the assay on NCI-H226 lung it was 84.5%; with NCI-H322M lung, 94%; with HOP-62 NSCLC, 94.5%; in the assay on NCI-H460 lung it was 102%; in the assay with HOP-92 NSCLC, 88.2%. Also, the growth in the assay with NCI-H522 lung is 92.8%; in the assay with A549/ATCC NSCLC, 101%; with 786-0 renal, 101%; in the assay on COLO 205 colon it was 104%.

For `COC(=O)c1ccc2c(c1)C(=O)c1c-2n(CCCN)c(=O)c2cc([N+](=O)[O-])ccc12`, the growth is -53.8% (active) with NCI-H23 lung; -73.4% (active) in the assay with NCI-H226 lung; -84.3% (active) in the assay with NCI-H322M lung; -93.2% (active) in the assay with HOP-62 NSCLC; -100% (active) in the assay on NCI-H460 lung; -88.1% (active) in the assay with HOP-92 NSCLC. The growth is -78.2% (active) in the assay on NCI-H522 lung, -94% (active) with A549/ATCC NSCLC, -98.5% (active) in the assay with 786-0 renal and -100% (active) in the assay on COLO 205 colon.

Regarding `O=C(COc1ccc(-c2nc3ccccc3[nH]2)cc1)N=Nc1c(O)[nH]c2ccc(Cl)cc12`, the growth in the assay on NCI-H23 lung was 87.3%; in the assay on NCI-H226 lung, 97%; in the assay on NCI-H322M lung, 101%; with HOP-62 NSCLC it was 99.9%; with NCI-H460 lung, 30.7%; in the assay with HOP-92 NSCLC, 93%. The growth with NCI-H522 lung is 93.6%; with A549/ATCC NSCLC, 99%; in the assay with 786-0 renal, 46%; with COLO 205 colon, 53.3%.

`C=C1C(=O)O[C@H]2[C@H]1CC/C(COC(=O)CSCCSCC(=O)OC/C1=C/CC[C@@]3(C)O[C@H]3[C@H]3OC(=O)C(=C)[C@@H]3CC1)=C\CC[C@@]1(C)O[C@@H]21`: the growth was 40.6% in the assay with NCI-H23 lung; 8.95% (active) in the assay on NCI-H226 lung; 77.2% in the assay with NCI-H322M lung; 81.2% in the assay with HOP-62 NSCLC; 22.1% with NCI-H460 lung; -0.141% (active) in the assay with HOP-92 NSCLC. The growth in the assay on NCI-H522 lung is -76.2% (active); in the assay with A549/ATCC NSCLC it was 69.5%; with 786-0 renal, -24.2% (active); in the assay with COLO 205 colon, -37.7% (active).

Consider `C=C1CC[C@@H]2[C@](C)(COC(C)=O)[C@H](OC(C)=O)CC[C@@]2(C)[C@@H]1CC(Sc1ccccc1)C1=CCOC1=O` (stereo not given in full), for which the growth in the assay with NCI-H23 lung was 24.5%; in the assay with NCI-H226 lung it was -9.88% (active); in the assay with NCI-H322M lung, 67.1%; with HOP-62 NSCLC, -18.2% (active); in the assay on NCI-H460 lung it was 21.7%; in the assay with HOP-92 NSCLC it was 24.5%. Further, the growth with NCI-H522 lung was -80.6% (active); in the assay on A549/ATCC NSCLC, 26.6%; with 786-0 renal, -31.2% (active); in the assay with COLO 205 colon, -68.1% (active).

(Values after PubChem BioAssay (NCI).)
